Where “and” joins values, the source holds several entries; their conditions need not be identical. Identical values can stand only once. Results filed as inconclusive are left out. Calls of active or inactive are those of the source. Unless noted, calls come from the whole dose curve; as a rule, active = well fitted curve in the direction sought with a large enough effect; inconclusive = small, poorly fitted or top-dose-only effect, or another doubt; inactive = no such curve, though single readings can be large; an effect the other way counts as inactive or inconclusive.
Experiments:
[1] = molecular target: Thyroid hormone receptor beta (Homo sapiens) (UniProt P10828); test: qHTS assay for small molecule antagonists of thyroid hormone receptor beta signaling (AID 588547; active = well fitted inhibition curve with a large enough effect in the signal ratio, with a control signal flat, not every such curve was filed as active; the % refers to the signal ratio;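 note: cells stimulated with 0.4 nM T3 agonist during compound exposure; % is set by controls: 0 for no effect and ±100 for the full control effect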); details: TR-UAS-bla HEK293, beta-lactamase ratio, antagonist mode, 18 h
Thyroid hormone receptor beta (Homo sapiens), sequence (P10828 whole entry, looked up): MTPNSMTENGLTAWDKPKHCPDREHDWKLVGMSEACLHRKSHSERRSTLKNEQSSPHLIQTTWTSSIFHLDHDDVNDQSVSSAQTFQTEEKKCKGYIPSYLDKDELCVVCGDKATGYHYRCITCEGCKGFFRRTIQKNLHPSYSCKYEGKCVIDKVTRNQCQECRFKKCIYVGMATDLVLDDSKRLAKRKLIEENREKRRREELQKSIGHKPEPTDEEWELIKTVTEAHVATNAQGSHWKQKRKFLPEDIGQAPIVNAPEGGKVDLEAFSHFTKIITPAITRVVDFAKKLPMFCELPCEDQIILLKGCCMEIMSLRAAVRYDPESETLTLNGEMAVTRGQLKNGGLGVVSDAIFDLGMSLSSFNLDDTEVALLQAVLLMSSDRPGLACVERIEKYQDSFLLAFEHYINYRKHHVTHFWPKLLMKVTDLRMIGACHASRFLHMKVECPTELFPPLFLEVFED
Procedure, shortened: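 TR-UAS-bla GripTite HEK293 cells in 2% charcoal/dextran FBS medium were preincubated 4 h at 37 C, given compound (0.59 nM to 92 uM) plus 0.4 nM T3 (final) for 18 h, then CCF4 for 2 h at RT; Hill fit gave IC50.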

[2] = molecular target: Voltage-gated inwardly rectifying potassium channel KCNH2 (Homo sapiens) (UniProt Q12809); test: qHTS Assay for Small Molecule Inhibitors of the Human hERG Channel Activity (AID 588834); details: U2OS BacMam hERG, FluxOR thallium flux fluorescence; series mostly up to 46.1 µM;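 note: top concentration of the series differs between compounds; % is set by controls: 0 for no effect and ±100 for the full control effect; lower thallium flux fluorescence means stronger hERG block; nearly all actives have a fitted effect of over 50% in size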
Voltage-gated inwardly rectifying potassium channel KCNH2 (Homo sapiens), sequence (Q12809 whole entry, looked up): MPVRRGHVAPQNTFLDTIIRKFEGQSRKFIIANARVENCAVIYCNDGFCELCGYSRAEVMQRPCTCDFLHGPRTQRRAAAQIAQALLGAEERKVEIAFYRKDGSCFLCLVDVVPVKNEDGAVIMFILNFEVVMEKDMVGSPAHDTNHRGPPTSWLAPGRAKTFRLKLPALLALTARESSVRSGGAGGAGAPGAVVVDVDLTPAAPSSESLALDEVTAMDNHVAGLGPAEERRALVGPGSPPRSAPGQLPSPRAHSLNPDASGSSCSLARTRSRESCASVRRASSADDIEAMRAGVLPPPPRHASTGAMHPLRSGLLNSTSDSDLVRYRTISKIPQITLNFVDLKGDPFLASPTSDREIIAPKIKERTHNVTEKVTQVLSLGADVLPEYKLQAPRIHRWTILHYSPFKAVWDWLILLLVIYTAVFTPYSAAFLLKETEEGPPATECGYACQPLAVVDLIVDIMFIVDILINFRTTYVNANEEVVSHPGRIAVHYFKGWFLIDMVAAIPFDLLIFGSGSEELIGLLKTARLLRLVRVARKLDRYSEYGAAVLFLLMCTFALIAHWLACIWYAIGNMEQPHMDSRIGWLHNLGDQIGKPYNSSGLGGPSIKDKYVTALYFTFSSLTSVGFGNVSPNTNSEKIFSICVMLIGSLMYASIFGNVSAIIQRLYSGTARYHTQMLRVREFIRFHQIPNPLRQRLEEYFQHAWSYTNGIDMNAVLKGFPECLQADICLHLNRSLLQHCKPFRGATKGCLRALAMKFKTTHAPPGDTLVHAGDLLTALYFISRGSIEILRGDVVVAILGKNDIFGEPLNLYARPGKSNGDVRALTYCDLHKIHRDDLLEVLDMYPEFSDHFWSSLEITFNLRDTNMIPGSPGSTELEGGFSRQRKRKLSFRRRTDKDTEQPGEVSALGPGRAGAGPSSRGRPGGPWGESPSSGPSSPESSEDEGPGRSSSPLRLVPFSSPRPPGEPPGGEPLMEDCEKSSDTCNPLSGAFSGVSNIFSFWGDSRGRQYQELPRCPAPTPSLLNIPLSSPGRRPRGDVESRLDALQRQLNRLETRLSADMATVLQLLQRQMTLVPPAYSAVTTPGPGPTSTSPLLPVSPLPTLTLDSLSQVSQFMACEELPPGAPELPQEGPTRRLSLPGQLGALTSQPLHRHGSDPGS
Procedure, shortened: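 U2OS cells BacMam-transduced with hERG, 2000 cells/well, compound ~10 min at 37 °C before stimulation buffer. FluxOR thallium flux fluorescence read kinetically on FDSS; decrease indicates block; AC50 from Hill fits.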

[3] = molecular target: Luciferin 4-monooxygenase (Photinus pyralis) (UniProt P08659); test: Biochemical firefly luciferase enzyme assay for NPC (AID 624030);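 note: purified P. pyralis luciferase at 10 nM with luciferin and ATP substrate; 0% = DMSO and -100% = full luciferase inhibition by PTC124 control; nearly all actives have a fitted effect of over 70% in size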; details: purified P. pyralis luciferase, luminescence, 5 min; series mostly up to 58.6 µM
Luciferin 4-monooxygenase (Photinus pyralis), sequence (P08659 whole entry, looked up): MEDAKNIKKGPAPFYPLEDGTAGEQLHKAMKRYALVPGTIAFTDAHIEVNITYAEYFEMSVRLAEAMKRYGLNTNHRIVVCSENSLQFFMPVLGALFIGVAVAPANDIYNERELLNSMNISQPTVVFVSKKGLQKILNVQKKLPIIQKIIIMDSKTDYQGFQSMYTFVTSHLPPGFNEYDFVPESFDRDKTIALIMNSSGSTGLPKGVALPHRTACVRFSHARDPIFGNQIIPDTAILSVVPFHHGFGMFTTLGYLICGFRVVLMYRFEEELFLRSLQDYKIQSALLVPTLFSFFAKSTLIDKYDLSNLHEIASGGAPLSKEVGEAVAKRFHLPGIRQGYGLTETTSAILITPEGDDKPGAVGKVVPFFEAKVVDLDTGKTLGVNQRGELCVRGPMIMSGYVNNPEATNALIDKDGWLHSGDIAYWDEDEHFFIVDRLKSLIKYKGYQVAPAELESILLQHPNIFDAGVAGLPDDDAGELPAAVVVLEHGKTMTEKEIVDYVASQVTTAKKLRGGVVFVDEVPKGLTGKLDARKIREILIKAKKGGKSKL
Procedure, shortened: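 Counter-screen for direct inhibition of the luciferase enzyme by approved-drug library compounds, run at 10 nM enzyme in 50 mM Tris acetate (final). Luminescence was read within 5 min of enzyme-buffer addition and normalized to PTC124 versus DMSO (0%).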

[4] = S16 Schwann cell viability assay (CellTiter-Glo assay) (AID 624031); details: S16 rat Schwann cells viability, 24 h; series mostly up to 57.5 µM;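 note: native untransfected S16 rat Schwann cells; cellular ATP luminescence as a viability measure; plate controls were DMSO-treated cells for no effect and cell-free wells for full effect; nearly all actives have a fitted effect of over 70% in size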
Procedure, shortened: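 Rat S16 Schwann cells without reporter constructs received compound or DMSO for 24 h at 37 °C under 5% CO2. Cellular ATP was then quantified by CellTiter-Glo luminescence, with vehicle wells defined as 0% activity and cell-free wells as reference.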

[5] = qHTS assay for small molecule activators of the p53 signaling pathway (AID 651743; active = well fitted activation curve with a large enough effect in the signal ratio, not every such curve was filed as active; the % refers to the signal ratio; note: % of control where 0% means no effect); details: HCT-116 p53RE-bla, beta-lactamase FRET ratio, 16 h; active compounds read high
Procedure, shortened: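 Cell-based beta-lactamase reporter (p53 response elements, HCT-116 background). After a 5-hour preincubation, cells received compound for 16 hours at 37 C; substrate development ran 2 hours at room temperature.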

[6] = qHTS assay for small molecule activators of the nuclear factor-kappa B (NF-kB) signaling pathway (AID 651749; active = well fitted activation curve with a large enough effect in the signal ratio; the % refers to the signal ratio; note: % of control where 0% means no effect); details: NF-kB-bla ME-180 cells, beta-lactamase FRET ratio, 16 h; active compounds read high
Procedure, shortened: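 Screening used 2,000 ME-180 reporter cells per well exposed to pinned compound (23 nL) or DMSO; after 16 hr at 37C, beta-lactamase expression under NF-kB control was assessed through FRET.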

[7] = qHTS assay for small molecule agonists of the antioxidant response element (ARE) signaling pathway (AID 651741; active = well fitted activation curve with a large enough effect in the signal ratio; the % refers to the signal ratio; note: potency is the fitted concentration of half-maximal effect; for activation: % of control where 0% means no effect); details: HepG2 ARE-bla reporter, beta-lactamase FRET ratio, 16 h; series mostly up to 96 µM
Procedure, shortened: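 Compounds in DMSO are pinned onto HepG2 ARE-bla cells (2,000/well) that were preincubated 5 h; plates stay 16 h at 37 C, then beta-lactamase activity is detected with LiveBLAzer B/G substrate by fluorescence.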

[8] = S16 Schwann cell PMP22 intronic element firefly luciferase assay (AID 624032); details: S16 rat Schwann cells, PMP22 element FLuc, 24 h; series mostly up to 57.5 µM;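 note: plate controls were DMSO for no effect and PTC124 positive control mean for full effect; nearly all actives have a fitted effect of over 30% in size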
Procedure, shortened: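 Rat S16 Schwann cells stably carrying a PMP22 intronic element-driven Fluc reporter were seeded overnight, then exposed to compounds for 24 h at 37 °C. Luminescence was normalized to PTC124 (positive control) and DMSO (0% activity).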

[9] = S16 Schwann cell PMP22 intronic element beta-lactamase assay (AID 624044; calls by dose curve;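 note: 0% = DMSO and -100% = potassium clavulanate positive control; nearly all actives have a fitted effect of over 15% in size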); details: S16 rat Schwann cells, PMP22 element beta-lactamase FRET, 24 h; series mostly up to 38.3 µM
Procedure, shortened: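 Rat S16 Schwann cells with beta-Lac driven by a PMP22 intronic element, compound-treated 24 h at 37 °C. LiveBLAzer FRET B/G read: 460 nm normalized to potassium clavulanate vs DMSO; 535 nm FRET as viability; concentration-effect curves classified.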

CCCCCCCCCCCCCCCCCCO
inactive: activity change % (negative = inhibition) [1] 3.9% | Potency [2] | Potency [3] | outcome [4] | activation [5] -2.92%

CC(=O)Nc1ccccc1
inactive: activity change % (negative = inhibition) [1] 8.98% | Potency [2] | Potency [3] | outcome [4] | activation [6] -0.999%

CCN[C@H]1CN(CCCOC)S(=O)(=O)c2sc(S(N)(=O)=O)cc21
inactive: Potency [2]

CCCCCCCC(=O)OCC(COC(=O)CCCCCCC)OC(=O)CCCCCCC
inactive: activity change % (negative = inhibition) [1] -4.42% | Potency [2] | Potency [3] | outcome [4] | activation [5] -2.91%

CCCC(O)C(CC)CO (stereo unspecified)
inactive: activity change % (negative = inhibition) [1] 10.7% | Potency [2] | Potency [3] | outcome [4] | Potency [7] | activation [5] 1.06% | activation [6] 0.969%

Cc1cc(O)cc(C)c1Cl
active: Potency [7] 10.9 µM
inactive: activity change % (negative = inhibition) [1] 6.71% | Potency [2] | Potency [3] | outcome [4] | Potency [8] | outcome [9] | activation [6] -0.418%

CC[C@H](C)[C@H](N)C(=O)O
inactive: Potency [2]

CCN(CC)C(=O)c1cccc(C)c1
inactive: activity change % (negative = inhibition) [1] -13.1% | Potency [2] | outcome [4] | outcome [9] | Potency [7]

O=C(c1ccccc1)C(O)c1ccccc1 (stereo unspecified)
inactive: activity change % (negative = inhibition) [1] 7.64% and -3.28% | Potency [2] | outcome [4] | Potency [8] | Potency [7] | activation [6] -2.35% and -0.255%

O=C(NCC(O)CO)c1c(I)c(C(=O)NCC(O)CO)c(I)c(N(CCO)C(=O)CO)c1I (stereo unspecified)
inactive: Potency [2]

CC1(C)S[C@@H]2[C@H](N=CN3CCCCCC3)C(=O)N2[C@H]1C(=O)O
inactive: Potency [2]

CN1C(=O)CC(c2ccccc2)C1=O (stereo unspecified)
inactive: Potency [2]

— PubChem BioAssay (NCATS)
